SMN2 splice up – SMN2 splice variant enhancement; HEK293 SMN2-luciferase splicing reporter, luminescence, 30-36 h; Potency, µM (top dose mostly 46.1 µM), for inactives: at the highest dose activity change, positive = activation, usual class: activators; 210,000 compounds, 2.8% hits; also: % of control where 0% means no effect; nearly all actives have a fitted effect of over 55% in size
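HEK293 cells carry an SMN2 […]–luciferase reporter in which exon 7 inclusion puts luciferase in frame. Cells were plated 10-12 h before compound addition, then incubated 30-36 h at 37C. ONE-Glo luminescence was read; sodium butyrate at 4.5 mM final served as control.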
ELG1 genotoxic – induces genotoxicity in HEK293T cells with luciferase-tagged ELG1 | HEK293T ELG1-luciferase reporter, luminescence, 16 h | Potency, µM (titrated, usually from 46 µM), for inactives: at the highest dose activity change, positive = activation, actives largely listed as activators | 330,000 compounds, 1.3% hits; also: % of control where 0% means no effect; nearly all actives have a fitted effect of over 60% in size
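DMSO vehicle served as control against compound-treated ELG1-luciferase HEK293T cells; exposure lasted 16 hr at 37 °C and 5% CO2, followed by ONE-Glo luminescence detection after 30 min.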
NPC1 promoter act – activators of NPC1 promoter; 320,000 compounds, 2.4% hits; Huh7 NPC1 promoter luciferase reporter, 24 h; AID 485313; Potency, µM (doses to about 9.22 µM), for the others: at the highest dose activation, most hits filed as activators; also: % of control where 0% means no effect; nearly all actives have a fitted effect of over 60% in size
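NPC1 promoter–luciferase Huh7 cells; 24 h compound; luminescence.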
FLuc counter – counter-screen for miR-21 project: firefly luciferase inhibitors or activators; P08659; purified FLuc, Km substrates, luminescence inhibition; Potency, µM (highest dose often 57.5 µM), inactives show at the top dose activity change, negative = inhibition, actives largely listed as inhibitors; 360,000 compounds, 6.9% hits;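 also: plate controls were vehicle for no effect and reference inhibitor for full effect; nearly all actives have a fitted effect of over 55% in size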
Target sequence (P08659 whole entry, looked up): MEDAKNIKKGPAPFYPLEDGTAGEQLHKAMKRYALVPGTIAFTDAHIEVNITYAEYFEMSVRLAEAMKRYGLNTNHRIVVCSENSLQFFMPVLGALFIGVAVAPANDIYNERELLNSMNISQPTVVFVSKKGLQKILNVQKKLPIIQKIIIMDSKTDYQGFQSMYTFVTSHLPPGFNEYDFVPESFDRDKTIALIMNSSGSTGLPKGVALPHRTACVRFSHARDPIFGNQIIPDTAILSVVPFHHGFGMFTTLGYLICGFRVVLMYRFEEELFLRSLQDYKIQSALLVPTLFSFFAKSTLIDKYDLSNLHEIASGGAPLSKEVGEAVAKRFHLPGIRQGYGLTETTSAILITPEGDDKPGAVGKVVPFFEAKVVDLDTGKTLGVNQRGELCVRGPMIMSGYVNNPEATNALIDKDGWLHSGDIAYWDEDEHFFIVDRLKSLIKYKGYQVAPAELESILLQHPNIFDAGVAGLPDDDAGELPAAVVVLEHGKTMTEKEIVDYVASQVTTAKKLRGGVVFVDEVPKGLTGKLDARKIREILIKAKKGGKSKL
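Purified P. pyralis luciferase, 10 nM final, with Km-level 10 uM D-luciferin and 10 uM ATP in 50 mM Tris acetate pH 7.5, 10 mM Mg acetate, 0.01% Tween-20, 0.05% BSA; 6-point qHTS titration about 60 µM downward; luminescence read.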
Rab9 promoter act – activators of Rab9 promoter. Potency, µM (doses to about 9.22 µM), for inactives: at the highest dose activation, negative = inhibition, hits mostly activators. Huh7 Rab9 promoter-luciferase reporter, luminescence, 24 h. AID 485297. 320,000 compounds, 2.8% hits; also: % of control where 0% means no effect; nearly all actives have a fitted effect of over 60% in size
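Rab9 promoter-driven luciferase in stably transfected Huh7 cells; 1500 cells/well rested 2 h, exposed to compound in DMSO for 24 h at 37 °C, 5% CO2. Luminescence read 10 min after adding luciferase reagent at ambient temperature.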
p53 reactivation – mutant p53 re-activation in reporter cells; H1299 p53-A138V BP100-luciferase reporter, luminescence, 24 h; 320,000 compounds, 0.063% hits; Potency, µM (doses to about 92.2 µM), for the others: at the top dose activity change, positive = activation, most hits filed as activators; also: % of control where 0% means no effect; nearly all actives have a fitted effect of over 45% in size
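p53-null H1299 cells stably carrying temperature-sensitive p53-A138V and a BP100-luciferase reporter were pinned with compounds (4-point, 1:5 series) and held 24 hrs at 37 deg C. Luminescence was read 10 min after detection reagent.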
The depositor's hits bear a star; ? = inconclusive; · = no result given; [ ] = another dose, or the depositor's remark. Sampled rows, rich in hits. Any-hit rate of the full collection: about 7.4%. Calls follow the shape of the dose curve; as a rule, active = well fitted curve in the direction sought with a large enough effect; inconclusive = small, poorly fitted or top-dose-only effect, or another doubt; inactive = no such curve, though single readings can be large; an effect the other way counts as inactive or inconclusive. Potency is read from the fitted curve at half-maximal effect.

SMILES	SMN2 splice up	ELG1 genotoxic	NPC1 promoter act	FLuc counter	Rab9 promoter act	p53 reactivation
S=C(Nc1ccccc1)Nc1ccccc1C#Cc1ccccc1	-16%	·	·	·	·	·
COc1cccc(N=Cc2c(O)c3ccccc3oc2=O)c1	·	0%	0%	1.9µM*	6%	·
CC(=C/c1ccccc1)/C=C1/SC(N2CCOCC2)=NC1=O	?	11%	?	15µM*	?	?
Cc1ccn2c(CN3CCOCC3)c(-c3ccccc3)nc2c1	20µM*	20%	19%	?	?	?
CN1C(=O)/C(=C\c2ccc(N(C)C)cc2)OC1=S	·	11%	?	?	?	·
CCCNc1c(F)c(F)c2c(C)c3ccccc3nc2c1F	13%	?	?	6µM*	?	?
Cn1cc(Cl)c(C(=O)Nc2nccs2)n1	·	24%	16%	-19%	22%	11%
Cc1ccc2oc(-c3cccc(NC(=O)c4ccc(Br)o4)c3)nc2c1	16%	?	9%	21µM*	11%	?
O=C(CC1CC2CCC1C2)Nc1nc(-c2ccccn2)cs1 (centres undefined)	17%	-5%	28%	24µM*	4µM*	?
CC(=O)c1ccc(NC(=O)c2nc3ccccc3n(C)c2=O)cc1	·	·	·	4.8µM*	·	·
CC(C)OC(=O)CSc1nnc(-c2ccc(Cl)cc2Cl)o1	18%	-3%	6%	11µM*	-1%	1%
N/C(=N\OC(=O)Cc1ccccc1)c1cccc(Br)c1	6%	8%	0%	17µM*	1%	4%
O=C(O)c1cccc(Nc2nc(Nc3ccccc3)nc(N3CCCC3)n2)c1	4%	-9%	3.2µM*	?	?	1%
Cc1nc2ncnn2c(C)c1CCC(=O)N1CCN(c2ccccc2)CC1	1%	·	·	-5%	·	·
COc1ccc(OC)c(/C=N/NC(=O)c2[nH]ncc2Br)c1	·	1%	3%	-10%	7%	-1%
CCc1ccc(NC(=O)c2ccc(F)c(S(=O)(=O)NCc3ccc(Cl)c(Cl)c3)c2)cc1	·	·	·	-9%	·	·
Cc1ccc(F)cc1N=Cc1c(O)c2ccccc2oc1=O	·	3%	-5%	?	2%	·
O=C(CN(C(=O)c1csnn1)c1cccc(C(F)(F)F)c1)NCc1ccc(F)cc1	·	-5%	-2%	2%	0%	-4%
CCCCOc1ccc(-c2nnn(CC(=O)NCc3ccco3)n2)cc1	?	?	20%	?	?	?
O=C1ON=C(c2cccc([N+](=O)[O-])c2)/C1=C/c1ccc(O)cc1	-10%	?	-2%	17µM*	-8%	1%
COc1cc2cnc(-c3ccccc3)cc2cc1OC	·	?	·	·	·	-3%
Cc1cc(-c2nnc(-c3cccc(C(F)(F)F)c3)o2)no1	·	15%	?	17µM*	?	8%
O=C(c1ccccc1)c1coc2c1C(=O)c1ccccc1C2=O	-6%	11%	-2%	27µM*	-3%	-12%
c1ccc([C@@H]2CN3CCSC3=N2)cc1	-5%[20.6 µM]	·	·	·	·	·
Cc1ccccc1Nc1c(-c2c[nH]c3ccccc23)nc2ccc(Cl)cn12	18%	·	·	-9%	·	·
COc1ccc(NC(=O)C2=CC(c3ccc4c(c3)OCO4)=NS(=O)(=O)N2C)cc1	·	·	·	5%	·	·
O=c1c2cn[nH]c2[nH]c(=S)n1-c1ccccc1F	14µM*	6.5µM*	2.8µM*	1.2µM*	?	?
CC(C)C(=O)N1CCc2cc(-c3csc(N)n3)ccc21	13µM*	22%	?	13µM*	3.5µM*	21%

Source: PubChem
